Reference: article PMC5540273 (PLoS ONE, 2017)

tested on: BMX; settings: concentration: 1 μM, replicates: in singlicate; n = 1
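Also: KINOMEscan kinase panel screen.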

SMILES	%Inh
COc1cccc2c(-c3ccncc3)c(-c3ccc(F)cc3)nn12 [GW468513]	11%
COc1cccc(NC(=O)NCCNc2ccnc(Nc3ccc(F)cc3)n2)c1 [GSK1379879]	4%
Cn1cc(-c2ccc3c(c2)CCN3C(=O)Cc2cc(F)cc(F)c2F)c2c(N)ncnc21 [GSK2634140]	11%
CN(C)CCOc1ccc(-c2cc(-c3ccc(Cl)c(O)c3)c(-c3ccncc3)[nH]2)cc1.Cl.Cl [SB-684387]	27%

tested on: BRAF; settings: concentration: 1 μM, replicates: in singlicate; n = 1

SMILES	%Inh
COc1cc(Nc2nccc(N3CCC(NS(=O)(=O)c4ccc(NC(C)=O)cc4)CC3)n2)cc(OC)c1OC [GSK1379825]	14%
Cc1cc(-c2ccnc(Nc3cccc(C#N)c3)n2)cc(C)c1O [GSK1440913]	4%
Cc1ccc(C)c(NC(=O)Nc2ccc(C)c(-c3ccc(C(=O)Nc4ccncc4)cc3)c2)c1 [GSK1398473]	62%
CN(C)CCNS(=O)(=O)c1ccc(-c2ccnc3[nH]ccc23)cc1 [GSK977620]	0%
O=C(Nc1n[nH]c2nc(-c3cccc(O)c3)ccc12)C1CC1 [SB-711805]	46%
COc1cccc(C2=C(Nc3cccc(O)c3)C(=O)NC2=O)c1 [SB-390771]	0%
CSc1ccc(NC2=C(c3ccc(Cl)cc3)C(=O)NC2=O)cc1 [SB-317658]	0%
Cc1ccc(O)cc1Nc1ccnc2cc(-c3ccc(CN4CCCCC4)o3)ccc12 [GW557777]	22%
Fc1cc(Cl)ccc1Nc1ccnc2cc(-c3ccc(CN4CCOCC4)o3)ccc12 [GW560109]	39%
COC(=O)Nc1nc2ccc(Oc3ccc(NC(=O)Nc4cc(C(F)(F)F)ccc4F)cc3)cc2[nH]1.Cl [GW654607]	62%
CN(c1ccc(NC(=O)N2CCN(CCCN3CCOCC3)CC2)cc1)c1ccnc(Nc2ccc(CS(C)(=O)=O)cc2)n1.Cl [GW830899]	0%
CCn1c(-c2nonc2N)nc2c(-c3ccccc3)ncc(OCCCN)c21.O=C(O)C(F)(F)F.O=C(O)C(F)(F)F [GSK260205]	0%
COc1cc(Nc2nccc(N3CCC(NC(=O)Nc4ccc5c(c4)OCO5)C3)n2)cc(OC)c1OC (stereo not drawn) [GSK1379766]	12%
Cc1ccc(NC(=O)c2ccnc(N3CCCCC3)c2)cc1-c1ccc(C(=O)NCC2CC2)cc1 [GW775610]	77%
COC(=O)Nc1nc2ccc(Oc3ccc(CC(=O)Nc4cc(C(F)(F)F)ccc4F)cc3)cc2[nH]1 [GW680903]	45%
COc1ccc(NC(=O)c2ccoc2)cc1-c1ccc(C(=O)NCC2CC2)cc1 [GW810437]	0%
Cc1cccc(Nc2nc(NCCN)ncc2C(N)=O)c1 [GSK1292139]	3%
Cl.N#CCc1ccc(Nc2nccc(Nc3ccc(Oc4ccccc4)cc3)n2)cc1 [GW639905]	0%
Fc1cc(Cl)ccc1Nc1ccnc2cc(-c3ccc(CN4CCSCC4)o3)ccc12 [GW560106]	2%
NCCC(NC(=O)c1cc(Br)c(-c2ccnc3[nH]ccc23)s1)c1ccccc1.O=C(O)C(F)(F)F.O=C(O)C(F)(F)F (stereo not drawn) [GSK1307810]	0%
O=C(O)C(F)(F)F.O=c1[nH]ccc2nc(N[C@@H]3CCNC3)nc(Nc3ccc4c(c3)S(=O)(=O)CC4)c12 [GSK2181306]	0%
Cc1ccccc1CC(=O)N1CCc2cc(-c3cn(C)c4ncnc(N)c34)ccc21 [GSK2603346]	0%
CCNC(=O)/C=C/c1n[nH]c2cc(Sc3ccccc3C(=O)NC)ccc12	11%
Nc1ncc(-c2ccc3nccc(-c4ccncc4)c3c2)cc1S(=O)(=O)N1CCCCC1 [GSK1693850]	8%
CS(=O)(=O)c1cccc(CNc2nc(Nc3ccc4c(c3)CCC(=O)N4)ncc2C(F)(F)F)c1	0%
COc1ccc(C)c(Nc2ccnc(Nc3ccc(-c4cnc[nH]4)cc3)n2)c1.Cl [GW784041]	0%
O=C(O)C(F)(F)F.O=c1[nH]ccc2nc(N[C@@H]3CCNC3)nc(Nc3cc(Cl)cc(Cl)c3)c12 [GSK2188764]	0%
Cl.Cl.NC(CNC(=O)c1cc(Br)c(-c2ccnc3[nH]ccc23)s1)c1ccccc1 (stereo not drawn) [GSK1322949]	0%
COC(=O)Nc1nc2cc(Oc3ccc(NC(=O)Nc4cccc(SC)c4)cc3)ccc2[nH]1.Cl [GW697999]	83%
